Unmarked numbers belong to inactive results. Inconclusive results are not listed. The source made the active and inactive calls. Unless noted, calls come from the whole dose curve; as a rule, active = well fitted curve in the direction sought with a large enough effect in the repeat runs; inconclusive = weak or mixed curves; inactive = no such curve, though single readings can be large; an effect the other way counts as inactive or inconclusive.

The nature of experiment [1]: qHTS assay to identify small molecule agonists of the TGF-beta/Smad signaling pathway (AID 1346859; active = well fitted activation curve with a large enough effect in the signal ratio in the repeat runs, not every such curve was filed as active; the % refers to the signal ratio; note: series mostly up to about 77 µM). The method, boiled down: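 Read-out: fluorescence at 460 and 530 nm (405 nm excitation) after a 2 hr room-temperature incubation with beta-lactamase FRET substrate. SBE-bla HEK 293T cells had been treated with test compounds for 5 hr at 37 C.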
A general note: qHTS replaces the single test concentration by a dilution series.

Experiment [2] can be described thus: Human pregnane X receptor (PXR) small molecule agonists, qHTS cell viability counter screen (AID 1346977). Note: nearly all actives have a fitted effect of over 50% in size. In a few lines:
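Fluorescence read-out (CellTiter-Fluor) of viability in PXR-Luc HepG2 cells, multiplexed with the luciferase agonist read. Compounds in DMSO added after 5hr plating; 24hr total exposure at 37C, 5% CO2.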

A short description of experiment [3]: Caspase-3/7 induction in HepG2 cells by small molecules, qHTS assay (AID 1346978). Note: nearly all actives have a fitted effect of over 15% in size. In a few lines: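 Wild-type HepG2 cells (2,000/well) were settled 5 h at 37 C, 5% CO2, then exposed to compounds in DMSO for 17 h. Caspase-3/7 activity was read by luminescence 30 min after adding Caspase-Glo 3/7 reagent at room temperature.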
Experiment [4] can be described thus: Caspase-3/7 induction in CHO-K1 cells by small molecules, qHTS assay (AID 1346980). Note: nearly all actives have a fitted effect of over 15% in size. In a few lines:
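Wild-type cells were seeded at 1,500 per well and settled 5 hr at 37 C, 5% CO2, then exposed to DMSO-dissolved compounds for 17 hr. Caspase-Glo 3/7 reagent was added, and luminescence was read after 30min at room temperature.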

Experiment [5] is described as follows: Caspase-3/7 induction in HepG2 cells by small molecules, qHTS cell viability counter screen (AID 1346981). Note: series mostly up to about 92 µM; nearly all actives have a fitted effect of over 30% in size. In a few lines: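 Fluorescence read-out of live-cell protease activity (CellTiter-Fluor) after 1 hr with reagent. This was measured in the same wells as the caspase-3/7 luminescence, on HepG2 cells exposed to DMSO-dissolved compounds for 16 hr at 37 C.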

Experiment [6] addresses Nuclear receptor subfamily 1 group I member 2 (Homo sapiens) (UniProt O75469). As to the kind of experiment: Human pregnane X receptor (PXR) small molecule agonists, qHTS assay (AID 1346982). Note: nearly all actives have a fitted effect of over 35% in size. Note: potency is the fitted concentration of half-maximal effect. The method, boiled down:
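HepG2 PXR-Luc reporter line, 5% charcoal-stripped FBS; 5 hr pre-incubation, compound (DMSO) 24 hr at 37 C/5% CO2; ONE-Glo 30 min RT; luminescence read-out.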

The target in experiment [7] is Cytochrome P450 2D6 (Homo sapiens) (UniProt P10635). As to the kind of experiment: Cytochrome P450 Family 2 Subfamily D Member 6 (CYP2D6) small molecule antagonists: luciferase reporter qHTS assay (AID 1671196). Note: series mostly up to about 120 µM; nearly all actives have a fitted effect of over 50% in size. The method, boiled down:
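Luminogenic proluciferin substrate, CYP2D6 enzyme; 10 min RT preincubation with compound, NADPH regeneration system added, 1 h RT. Stop/detection reagent, 20 min RT, luminescence read (RLU). Signal proportional to CYP activity.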
(Reporter assays use an easily measured gene product as a stand-in for the process of interest.)

The target in experiment [8] is Cytochrome P450 2C19 (Homo sapiens) (UniProt P33261). As to the kind of experiment: Cytochrome P450 Family 2 Subfamily C Member 19 (CYP2C19) small molecule antagonists: luciferase reporter qHTS assay (AID 1671197). Note: nearly all actives have a fitted effect of over 65% in size. Note: potency is the fitted concentration of half-maximal effect. The method, boiled down:
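Compounds were tested on CYP2C19 activity via proluciferin conversion to luciferin. The 37C, 1 h reaction followed NADPH addition; detection reagent stopped it.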

Experiment [9] concerns the target Voltage-gated inwardly rectifying potassium channel KCNH2 (Homo sapiens) (UniProt Q12809). As to the kind of experiment: Human Ether-a-go-go-Related Gene (hERG) channel small molecule antagonists: fluorescence cell-based qHTS assay (AID 1671200).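 Note: hERG-expressing U2OS cells given a thallium stimulus after FluxOR II dye loading; series mostly up to about 77 µM; nearly all actives have a fitted effect of over 50% in size.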 The method, boiled down: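 Read-out: thallium influx as a surrogate for potassium, tracked as fluorescence (480 nm ex/540 nm em) every second for 2 min after Stimulus Buffer addition in dye-loaded hERG-U2OS cells.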

In experiment [10] the target is Cytochrome P450 3A4 (Homo sapiens) (UniProt P08684). Nature of the experiment: Cytochrome P450 Family 3 Subfamily A Member 4 (CYP3A4) small molecule antagonists: luciferase reporter qHTS assay (AID 1671201). Note: series mostly up to about 120 µM; nearly all actives have a fitted effect of over 50% in size. In a few lines: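 Luminescent readout (RLU) proportional to CYP3A4 activity, from luciferin generated off a proluciferin substrate. Enzyme–substrate mix plus compound 10 min at room temp, NADPH regeneration 1 h, detection reagent 20 min.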
Chain of Cytochrome P450 3A4 (Homo sapiens) (P08684 whole entry, looked up): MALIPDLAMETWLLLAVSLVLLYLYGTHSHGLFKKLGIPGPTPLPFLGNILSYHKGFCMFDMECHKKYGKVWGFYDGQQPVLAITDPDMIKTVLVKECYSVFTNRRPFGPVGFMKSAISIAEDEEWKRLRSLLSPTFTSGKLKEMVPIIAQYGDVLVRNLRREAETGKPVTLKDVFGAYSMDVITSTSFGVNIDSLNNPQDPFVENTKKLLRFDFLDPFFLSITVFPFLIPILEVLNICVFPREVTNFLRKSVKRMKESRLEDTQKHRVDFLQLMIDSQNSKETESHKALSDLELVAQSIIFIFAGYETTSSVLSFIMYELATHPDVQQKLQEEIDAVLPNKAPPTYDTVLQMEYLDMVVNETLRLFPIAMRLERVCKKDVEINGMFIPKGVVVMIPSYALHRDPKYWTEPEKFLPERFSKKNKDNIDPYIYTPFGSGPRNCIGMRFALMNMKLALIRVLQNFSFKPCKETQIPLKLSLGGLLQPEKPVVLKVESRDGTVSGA

Experiment [11] in a line: Caspase-3/7 induction in CHO-K1 cells by small molecules, qHTS cell viability counter screen (AID 1346979). Note: nearly all actives have a fitted effect of over 35% in size. The method, boiled down: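 CHO-K1 wt, 1,500 cells/well; 5hr pre-incubation 37C/5% CO2; compound pin transfer (DMSO); 16hr exposure; CellTiter-Fluor added, 1hr, fluorescence read.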
The target of experiment [12] is Nuclear receptor subfamily 1 group I member 2 (Rattus norvegicus) (UniProt Q9R1A7). As to the kind of experiment: Rat pregnane X receptor (rPXR) activation by small molecules, qHTS assay (AID 1346983). Note: nearly all actives have a fitted effect of over 20% in size. As to conditions: rPXR luciferase reporter cells, One-Glo luminescence, 24 h; max activation: active compounds read high. In a few lines: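 Cell-based rPXR luciferase reporter assay, 2,000 cells per well, rested 5hr at 37 C before compound addition in DMSO, then 24 hr at 37 C. One-Glo reagent was added and luminescence read after 30 min at room temperature.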
Chain of Nuclear receptor subfamily 1 group I member 2 (Rattus norvegicus) (Q9R1A7 whole entry, looked up): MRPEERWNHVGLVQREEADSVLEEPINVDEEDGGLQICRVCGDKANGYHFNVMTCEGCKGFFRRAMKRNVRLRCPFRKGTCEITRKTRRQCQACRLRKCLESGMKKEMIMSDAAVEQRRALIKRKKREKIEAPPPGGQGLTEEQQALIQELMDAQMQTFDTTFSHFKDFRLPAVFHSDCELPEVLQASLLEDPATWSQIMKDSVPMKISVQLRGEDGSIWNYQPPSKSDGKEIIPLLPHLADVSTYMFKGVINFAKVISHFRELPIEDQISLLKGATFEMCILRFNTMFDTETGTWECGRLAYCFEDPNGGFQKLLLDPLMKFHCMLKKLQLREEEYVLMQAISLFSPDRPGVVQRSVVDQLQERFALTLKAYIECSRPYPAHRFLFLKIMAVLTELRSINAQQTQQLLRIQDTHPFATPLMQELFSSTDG

Experiment [13] deals with Nuclear receptor subfamily 1 group I member 2 (Homo sapiens) (UniProt O75469). As to the kind of experiment: CYP3A4 induction through human pregnane X receptor (PXR) by small molecules, qHTS assay (AID 1346984). Note: nearly all actives have a fitted effect of over 40% in size. In a few lines: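 HepG2-derived DPX-2 line carrying PXR plus a CYP3A4-promoter luciferase reporter; cells plated 5 hr, compound-exposed 24 hr at 37C. CYP3A4 activity probed with 3uM (final) Luciferin-IPA for 3hr, then luciferase read after One-Glo.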
Chain of Nuclear receptor subfamily 1 group I member 2 (Homo sapiens) (O75469 whole entry, looked up): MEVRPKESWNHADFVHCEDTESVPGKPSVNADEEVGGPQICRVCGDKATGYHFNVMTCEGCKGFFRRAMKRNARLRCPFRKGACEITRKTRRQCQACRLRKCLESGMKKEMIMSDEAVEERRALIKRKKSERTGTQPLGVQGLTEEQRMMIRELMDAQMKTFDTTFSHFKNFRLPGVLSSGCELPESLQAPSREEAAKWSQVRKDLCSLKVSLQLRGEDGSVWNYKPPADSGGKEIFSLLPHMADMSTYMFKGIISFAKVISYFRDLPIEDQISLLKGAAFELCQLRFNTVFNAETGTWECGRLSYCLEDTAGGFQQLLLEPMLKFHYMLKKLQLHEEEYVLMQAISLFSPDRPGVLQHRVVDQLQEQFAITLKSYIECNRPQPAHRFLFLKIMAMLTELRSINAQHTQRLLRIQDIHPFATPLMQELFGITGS

For experiment [14] the target is unchanged. Nature of the experiment: Human pregnane X receptor (PXR) activation by small molecules, qHTS assay (AID 1346985). Note: nearly all actives have a fitted effect of over 40% in size. The method, boiled down: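 DPX-2 cells (HepG2 co-transfected with a PXR response element and a CYP3A4-promoter luciferase construct) were seeded at 2,000 per well, rested 5 hr at 37C, then exposed to DMSO-dissolved compounds for 24 hr. Activation was read as luciferase luminescence.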

The target in experiment [15] is Cytochrome P450 2C9 (Homo sapiens) (UniProt P11712). As to the kind of experiment: Cytochrome P450 Family 2 Subfamily C Member 9 (CYP2C9) small molecule antagonists: luciferase reporter qHTS assay (AID 1671198). Note: nearly all actives have a fitted effect of over 50% in size. Note: potency is the fitted concentration of half-maximal effect. The method, boiled down: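 CYP2C9 activity was measured with a P450-Glo proluciferin substrate. Enzyme–substrate mix was held with compound for 10 min at room temperature, then NADPH regeneration solution was added for 1 h at 37C. Luciferin product was read as luminescence.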
Chain of Cytochrome P450 2C9 (Homo sapiens) (P11712 whole entry, looked up): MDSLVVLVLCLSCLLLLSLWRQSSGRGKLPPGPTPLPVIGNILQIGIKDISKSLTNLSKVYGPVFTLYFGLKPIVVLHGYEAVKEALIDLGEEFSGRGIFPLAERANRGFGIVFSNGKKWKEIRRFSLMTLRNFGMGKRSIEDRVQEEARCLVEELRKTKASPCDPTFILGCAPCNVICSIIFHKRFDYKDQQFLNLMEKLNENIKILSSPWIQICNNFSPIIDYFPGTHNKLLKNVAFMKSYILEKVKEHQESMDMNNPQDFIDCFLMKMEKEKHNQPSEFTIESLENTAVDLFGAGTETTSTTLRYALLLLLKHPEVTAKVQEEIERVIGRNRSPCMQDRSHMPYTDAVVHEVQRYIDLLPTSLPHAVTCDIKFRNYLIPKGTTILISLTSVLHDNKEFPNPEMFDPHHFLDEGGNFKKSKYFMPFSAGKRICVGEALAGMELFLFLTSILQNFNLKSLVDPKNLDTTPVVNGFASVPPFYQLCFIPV

Experiment [16] deals with Cytochrome P450 1A2 (Homo sapiens) (UniProt P05177). Nature of the experiment: Cytochrome P450 Family 1 Subfamily A Member 2 (CYP1A2) small molecule antagonists: luciferase reporter qHTS assay (AID 1671199). Note: nearly all actives have a fitted effect of over 50% in size. Note: potency is the fitted concentration of half-maximal effect. In a few lines:
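Luminescence readout (relative luminescence units) after luciferin detection reagent, 20 min RT. Preceded by 1 h room-temperature CYP1A2 reaction with NADPH regeneration solution following 10 min compound preincubation with enzyme and proluciferin substrate. Furafylline positive control.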
% is set by controls: 0 for no effect and ±100 for the full control effect.

Chain of Cytochrome P450 1A2 (Homo sapiens) (P05177 whole entry, looked up): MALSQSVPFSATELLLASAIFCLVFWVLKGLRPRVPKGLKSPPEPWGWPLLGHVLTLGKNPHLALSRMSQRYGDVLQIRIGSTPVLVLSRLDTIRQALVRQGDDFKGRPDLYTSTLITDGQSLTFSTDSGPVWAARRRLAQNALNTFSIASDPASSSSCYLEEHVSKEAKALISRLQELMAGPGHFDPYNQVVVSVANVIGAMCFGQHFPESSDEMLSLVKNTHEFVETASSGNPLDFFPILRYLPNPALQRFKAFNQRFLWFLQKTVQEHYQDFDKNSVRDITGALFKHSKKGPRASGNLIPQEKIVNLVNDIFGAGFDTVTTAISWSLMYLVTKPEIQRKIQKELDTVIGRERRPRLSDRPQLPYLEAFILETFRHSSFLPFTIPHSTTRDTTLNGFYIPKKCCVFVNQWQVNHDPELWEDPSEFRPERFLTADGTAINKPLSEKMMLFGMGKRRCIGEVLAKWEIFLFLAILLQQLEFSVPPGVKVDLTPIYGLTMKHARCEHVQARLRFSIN
Chain of Cytochrome P450 2D6 (Homo sapiens) (P10635 whole entry, looked up): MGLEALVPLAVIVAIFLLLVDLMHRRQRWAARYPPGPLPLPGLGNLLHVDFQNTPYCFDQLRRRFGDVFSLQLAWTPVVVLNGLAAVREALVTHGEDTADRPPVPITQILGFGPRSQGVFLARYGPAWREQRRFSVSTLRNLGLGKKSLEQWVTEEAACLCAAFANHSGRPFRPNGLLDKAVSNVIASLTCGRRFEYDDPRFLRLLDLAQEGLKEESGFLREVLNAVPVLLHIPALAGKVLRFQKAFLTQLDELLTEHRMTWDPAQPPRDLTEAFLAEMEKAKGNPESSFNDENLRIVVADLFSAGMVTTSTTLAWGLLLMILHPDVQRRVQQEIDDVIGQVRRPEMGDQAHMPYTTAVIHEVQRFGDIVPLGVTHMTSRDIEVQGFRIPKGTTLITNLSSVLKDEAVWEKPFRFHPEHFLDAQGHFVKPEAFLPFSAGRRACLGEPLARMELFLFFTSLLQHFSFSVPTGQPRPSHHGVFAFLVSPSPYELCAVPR
Chain of Voltage-gated inwardly rectifying potassium channel KCNH2 (Homo sapiens) (Q12809 whole entry, looked up): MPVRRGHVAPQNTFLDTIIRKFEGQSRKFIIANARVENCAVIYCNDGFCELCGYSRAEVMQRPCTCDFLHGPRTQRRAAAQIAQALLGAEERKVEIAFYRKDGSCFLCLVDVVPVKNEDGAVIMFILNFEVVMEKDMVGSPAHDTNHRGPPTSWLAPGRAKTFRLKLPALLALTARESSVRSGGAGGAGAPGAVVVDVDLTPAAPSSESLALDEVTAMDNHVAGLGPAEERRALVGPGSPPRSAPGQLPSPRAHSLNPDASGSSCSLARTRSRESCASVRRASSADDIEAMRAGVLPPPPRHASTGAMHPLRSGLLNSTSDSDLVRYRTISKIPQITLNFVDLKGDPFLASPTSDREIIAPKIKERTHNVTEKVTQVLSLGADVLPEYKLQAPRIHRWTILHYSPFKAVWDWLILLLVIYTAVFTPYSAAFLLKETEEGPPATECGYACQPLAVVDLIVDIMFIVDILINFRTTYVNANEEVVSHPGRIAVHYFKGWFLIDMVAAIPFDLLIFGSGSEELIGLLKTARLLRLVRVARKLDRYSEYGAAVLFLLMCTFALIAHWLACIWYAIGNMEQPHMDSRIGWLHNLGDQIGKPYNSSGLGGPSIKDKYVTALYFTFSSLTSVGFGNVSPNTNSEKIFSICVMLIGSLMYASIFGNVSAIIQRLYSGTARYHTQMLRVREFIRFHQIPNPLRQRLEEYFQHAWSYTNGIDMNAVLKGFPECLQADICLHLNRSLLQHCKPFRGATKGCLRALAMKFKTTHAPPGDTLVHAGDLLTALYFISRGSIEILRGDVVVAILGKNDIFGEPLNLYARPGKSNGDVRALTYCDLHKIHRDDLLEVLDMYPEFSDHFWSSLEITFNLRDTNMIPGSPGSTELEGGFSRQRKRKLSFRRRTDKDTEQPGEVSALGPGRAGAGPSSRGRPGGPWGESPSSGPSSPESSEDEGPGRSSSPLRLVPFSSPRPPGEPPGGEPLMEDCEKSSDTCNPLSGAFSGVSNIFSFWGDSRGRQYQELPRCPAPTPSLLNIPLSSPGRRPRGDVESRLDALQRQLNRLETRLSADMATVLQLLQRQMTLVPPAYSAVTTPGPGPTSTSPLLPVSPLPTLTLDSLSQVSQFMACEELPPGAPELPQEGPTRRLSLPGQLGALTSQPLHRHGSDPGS
Chain of Cytochrome P450 2C19 (Homo sapiens) (P33261 whole entry, looked up): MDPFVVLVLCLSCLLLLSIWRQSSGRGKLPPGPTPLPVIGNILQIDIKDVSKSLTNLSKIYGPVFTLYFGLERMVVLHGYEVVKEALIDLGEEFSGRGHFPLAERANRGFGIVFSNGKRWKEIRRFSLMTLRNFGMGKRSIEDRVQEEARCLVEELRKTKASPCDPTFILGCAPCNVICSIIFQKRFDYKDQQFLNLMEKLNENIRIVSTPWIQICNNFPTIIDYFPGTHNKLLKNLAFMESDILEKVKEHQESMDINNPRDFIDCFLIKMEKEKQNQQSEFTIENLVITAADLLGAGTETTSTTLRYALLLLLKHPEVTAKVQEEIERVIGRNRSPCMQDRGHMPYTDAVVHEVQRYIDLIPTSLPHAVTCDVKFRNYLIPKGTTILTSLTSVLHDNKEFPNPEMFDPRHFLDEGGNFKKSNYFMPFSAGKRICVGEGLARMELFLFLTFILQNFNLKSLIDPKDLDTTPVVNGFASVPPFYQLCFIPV

As to `C/C=C(\C)C(=O)OC/C=C(\C)CCC=C(C)C`, the molecule was called inactive in experiment [1], in experiment [2], in experiment [3], in [4] and in experiment [5]. Further, the Potency result in experiment [6], in [7], in experiment [8], in experiment [9] and in [10] was “inactive” in each case.

As for `Nc1ccc(C(=O)NCC(=O)O)cc1`, the outcome in experiment [1], in experiment [2], in [3], in experiment [13] and in [14] was inactive. Moreover, the Potency result in experiment [11], in [6], in experiment [8], in experiment [15], in experiment [16] and in [9] was “inactive” each time. For the same molecule, the Potency result in experiment [10] was “inactive”. The max activation in experiment [12] is -2.15%.

Turning to `CCOC(=O)[C@H](CCc1ccccc1)N[C@H]1CS[C@H](c2cccs2)CN(CC(=O)O)C1=O`, the outcome in experiment [1], in experiment [2], in experiment [3] and in experiment [5] was inactive. Also, the Potency result in experiment [11], in [6], in [8], in [15], in experiment [16] and in [9] was “inactive” each time. Further, in experiment [12], the max activation was -2.69%.

`COC(=O)c1ccc(C(=O)O)cc1`: the call in experiment [1], in [2], in experiment [3], in [4] and in experiment [5] was inactive. In addition, the Potency result in [11], in [6], in experiment [8], in [16] and in [10] was “inactive” in each case.

Regarding `CC(CC(=O)Cl)CC(C)(C)C` (configuration not stated), the call in experiment [1], in [2], in experiment [3], in experiment [4] and in experiment [5] was inactive. Also, the Potency entry in [11], in experiment [7], in experiment [9] and in experiment [10] was “inactive” throughout. Further, the Potency in experiment [8] was 80.2 µM (active).

In the case of `CCO/C=C1\N=C(c2ccccc2)OC1=O`, the molecule was called inactive in [1], in experiment [2], in experiment [3] and in [5]. The Potency result in experiment [6], in experiment [9] and in experiment [10] was “inactive” in each case. Also, the Potency was 79.4 µM (active) in [8] and 35.5 µM (active) in [16].

In the case of `CCOC(=O)c1ccc(N(C)C)cc1`, the result in experiment [1], in [2], in experiment [4] and in experiment [5] was inactive. Also, the Potency entry in experiment [11], in [7] and in experiment [9] was “inactive” in each case. Also, the Potency is 54.5 µM (active) in experiment [6], 22.4 µM (active) in [8], 31.7 µM (active) in experiment [15] and 5.03 µM (active) in experiment [16].

`CC(=O)OCC(=O)[C@@]1(O)CC[C@H]2[C@@H]3CCC4=CC(=O)C=C[C@]4(C)[C@H]3[C@@H](O)C[C@@]21C`: the molecule was called inactive in [1], in experiment [2], in experiment [3], in [4], in experiment [5] and in experiment [13]. For the same molecule, the result in experiment [14] was inactive. For the same molecule, the Potency result in experiment [6], in [7], in experiment [8], in experiment [15], in experiment [16] and in [9] was “inactive” throughout.

`CC(O)CCCCn1c(=O)c2c(ncn2C)n(C)c1=O` (configuration not stated): the molecule was classed as inactive in experiment [1], in experiment [2], in experiment [3], in experiment [4], in [5] and in [13]. Further, the molecule was classed as inactive in [14]. For the same molecule, the Potency result in experiment [11], in experiment [8], in experiment [15], in experiment [9] and in experiment [10] was “inactive” each time. Moreover, the max activation in [12] was -1.02%.

`CC(C)(O)c1ccc(C(C)(C)O)cc1`: the molecule was classed as inactive in [1], in experiment [2], in [3], in [4] and in experiment [5]. Besides, the Potency entry in experiment [6], in experiment [7], in experiment [8], in experiment [15], in [16] and in experiment [9] was “inactive” throughout. The Potency entry in [10] is “inactive”.

These data come from PubChem BioAssay (Tox21).
